Not all results are given here.
aSyn 5UTR act – Activators via SNCA 5'UTR binding, MLPCN; alpha-synuclein 5'UTR reporter, activators screen; activity score, % (tested at 7.5 µM), hits read low; actives 7.1% (n = 300,000); in the data active = activity score below about -60%
A number is an active result; 0 = inactive.

SMILES	aSyn 5UTR act
Cc1ccc2[nH]c(-c3ccccc3)cc(=O)c2c1	0
CCOC(=O)c1sc(Nc2ccccc2Cl)nc1C	-183.8
C=CCn1c(=O)c(C(=O)Nc2ccc(C)cc2)c(O)c2ccccc21	-76
Cc1nn(CCOc2ccccc2)c(=O)n1-c1ccc(F)cc1	-65
CCCCCN1C=CC(=C2C(=O)c3ccccc3C2=O)C=C1	0
COc1cccc(NC(=O)CC(=O)c2ccccc2)c1	-111
Cc1nc2ccc(CN(C)c3ccc(C(=O)N[C@@H](CCC(=O)O)C(=O)O)s3)cc2c(=O)[nH]1	0
Cc1sc(NC(=S)Nc2ccc(F)cc2)c(C(N)=O)c1C	-87
COc1ccc(C(=O)C(CN2CCOCC2)c2ccccc2)cc1 (stereo not drawn)	-80.2
O=C(NCc1ccc2c(c1)OCO2)c1ccccc1Cl	-100
O=C(NC1CCCCCC1)c1ccc2c(=O)n3c(nc2c1)CCCCC3	-72.5
COc1ccc(OC)c(Nc2nc(-c3sc(NC(=O)c4ccccc4)nc3C)cs2)c1	-243.7
O=C(/C=C/c1ccco1)Nc1ccccc1N1CCCC1	-79.6
Cc1ccnc(NC(=S)NC(=O)/C=C/c2ccccc2)c1	-68
Cc1cccc(C=Nc2ccc3c(c2)oc2ccccc23)c1O	-166.0
O=C(Nc1nnc(-c2ccco2)o1)c1ccc([N+](=O)[O-])s1	-71
COC(=O)c1ccc(/C(O)=C(\C#N)c2nc3ccccc3s2)cc1	-149.9
COc1cc(/C=N/N2CCN(C3c4ccccc4-c4ccccc43)CC2)ccc1O	-63.4
Cc1cc(C)nc(NC(=S)Nc2ccccc2)n1	-84
CCCCN(CCCC)S(=O)(=O)c1ccc(C(=O)Nc2nnc(COC)o2)cc1	0
COc1cc(/C=C2/C(=O)N(C)C(=S)N2C)ccc1OCc1cccc(F)c1	-156
CC(=O)N/N=C\c1ccccc1OC/C=C/c1ccccc1	-128
Nc1cccc(/C=C/c2ccncc2)c1	-68
COc1cc(-c2cc3nc4ccccc4n3c(N)c2C#N)cc(OC)c1OC	0
COC(=O)C(Cc1ccc(OC(=O)c2ccc(C)cc2)cc1)N1Cc2ccccc2C1=O (stereo not drawn)	-67
SMILES	aSyn 5UTR act
Cc1ccccc1NC1=C/C(=N\S(=O)(=O)c2ccc(C(=O)O)cc2)c2ccccc2C1=O	-69.0
Cc1ccc2nc(-c3ccc(NC(=O)C(C)N4C(=O)c5ccccc5C4=O)cc3)sc2c1 (stereo not drawn)	-102
N/C(=N\OC(=O)c1ccc2ccccc2c1)c1ccccc1Cl	-140.3
Cc1cc(C)c2nc(N3CCN(C(=O)c4ccco4)CC3)sc2c1	-115.3
COc1c(OC(C)=O)ccc(/C=C/c2ccc3cccc(OCc4ccccc4)c3n2)c1[N+](=O)[O-]	-129
COc1cc(/C=N/Nc2cccc3cccnc23)cc(OC)c1O	-94.2
O=C(Nc1ccccn1)Nc1ccccc1Cl	-131
CCOC(=O)C1(Cc2ccccc2C)CCCN(C(=O)c2sccc2C)C1 (stereo not drawn)	-70
O=C(Nc1nccs1)c1ccccn1	-123.4
COc1ccccc1CCCNC(=O)C1CCC(=O)N(Cc2ccccc2F)C1 (stereo not drawn)	-130.4
CC(=O)c1ccc(NC(=O)c2ccc3nc(C)sc3c2)cc1	-193
CCc1ccc(-c2csc(NC(=O)C3=NN(c4ccccc4)C(=O)CC3)n2)cc1	-96.7
Cc1cccc(C(=O)Nc2ccc(N3CCN(S(C)(=O)=O)CC3)cc2)c1	-84.1
COC(=O)c1ccccc1OCCCOc1ccc(C=O)cc1OC	-107
O=C(CSc1nccn1-c1ncc(C(F)(F)F)cc1Cl)c1ccc(Cl)cc1	-127
CC(C)c1ccc(N(C(=O)c2csnn2)C(C(=O)NC(C)(C)C)c2ccncc2)cc1 (stereo not drawn)	-158
O=C(Nc1ccc(CN2CCOCC2)cc1)c1ccc(F)cc1	-116.8
COc1ccccc1N1CCN(/N=C/C=C\c2ccco2)CC1	-135.7
COc1ccc(/C(C)=N/Nc2ccc(F)cc2F)c(O)c1	-96.7
C/C(CC(=O)Nc1cc(C)ccn1)=N\NC(=O)C(=O)Nc1cccc(C)c1	-74.3
O=c1[nH]n(Cc2ccccc2)c(=O)c2ccccc12	-68
O=C(CC(=O)c1ccccc1)Nc1ccccc1C(F)(F)F	-63
CCn1c(CCc2ccccc2)nc2ccccc21	-76
COc1cccc(NC(=O)Nc2nc(SC)ns2)c1	-151
COc1ccc(Cc2nc3ccc(C(=O)N4CCCC4)cc3o2)cc1	-155.1
SMILES	aSyn 5UTR act
O=C(CNCc1ccccc1)Nc1ccc(Cl)cc1	-82.2
CCOC(=O)CSC1=NC(=O)/C(=C\c2ccc(OC(C)=O)cc2)S1	-131.2
O=C(Nc1cccc([N+](=O)[O-])c1)c1ccc(CN2CCOCC2)cc1	-124.1
O=C(N/N=C\c1cc2c(cc1Cl)OCO2)c1cccs1	-67
CC(C)(C)c1ccc(C(=O)c2cn[nH]c2-c2ccccc2O)cc1	-133.5
NC(=O)c1cc2c3ccccc3ccn2c1-c1ccccc1	0
Cc1ccc(C(=O)Nc2ccc3c(c2)ncn3C)cc1	-115.0
COc1cc(NC(=O)c2ccccc2)cc(OC)c1	-131
CCOc1ccc(C(=O)N[C@H](C(=O)Nc2cccc(S(=O)(=O)N3CCCCC3)c2)C(C)C)cc1	0
C=C[C@@]1(C)CC(=O)[C@]2(O)[C@@]3(C)[C@@H](O)CCC(C)(C)[C@@H]3[C@H](O)[C@H](OC(C)=O)[C@@]2(C)O1	0
CSCC(=O)Nc1nc(-c2ccc3c(c2)OCCO3)cs1	-117
Cc1ccccc1OCC(=O)NC1=NCCS1	-77.2
O=C(Nc1ccn(Cc2ccc(Cl)cc2)n1)c1ccccc1	-148.9
